Source: PubChem BioAssay (several laboratories)
Compounds with a hit are over-represented: about 5% of the library has one in this group of screens.
CHT PAM = allosterically activates the human high affinity choline transporter; Q9GZV3; CHT-expressing cells, membrane potential dye, choline EC20; hits give high values; LV-AA mutant CHT in HEK293 cells; B-score at 10 µM; 310,000 tested, 0.49% active; AID 488977;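 active = initial fluorescence not abnormally high and integrated response B-score, plate-corrected, over 3 SD above library mean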
Target sequence (Q9GZV3 whole entry, looked up): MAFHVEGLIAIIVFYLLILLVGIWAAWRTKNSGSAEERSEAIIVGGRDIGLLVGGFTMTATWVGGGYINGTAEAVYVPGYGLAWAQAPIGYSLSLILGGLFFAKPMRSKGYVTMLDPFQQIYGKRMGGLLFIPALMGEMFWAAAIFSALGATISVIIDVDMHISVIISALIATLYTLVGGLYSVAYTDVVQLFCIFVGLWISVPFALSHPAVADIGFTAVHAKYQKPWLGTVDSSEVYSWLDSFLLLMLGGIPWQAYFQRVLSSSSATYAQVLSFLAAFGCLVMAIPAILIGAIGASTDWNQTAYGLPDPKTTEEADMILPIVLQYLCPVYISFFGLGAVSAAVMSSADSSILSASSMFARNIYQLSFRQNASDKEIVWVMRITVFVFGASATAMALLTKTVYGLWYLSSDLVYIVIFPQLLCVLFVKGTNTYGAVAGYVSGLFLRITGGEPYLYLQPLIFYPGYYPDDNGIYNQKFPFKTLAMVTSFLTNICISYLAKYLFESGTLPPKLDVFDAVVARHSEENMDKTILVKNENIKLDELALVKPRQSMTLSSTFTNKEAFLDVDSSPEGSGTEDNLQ
CHT inh = inhibitors of human choline transporter CHT | Q9GZV3 | AID 488975 | CHT-expressing cells, membrane potential dye, choline response; hits give low values | B-score at 10 µM | 310,000 tested, 0.86% active;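 active = B-score over 3 SD under the library average, and starting fluorescence ratio not unusually high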;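 also: choline stimulus applied at its EC90 after an EC20 pre-addition; B-score computed on integrated fluorescence ratio after choline addition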
AI-2 QS mod = modulates the Vibrio harveyi AI-2 quorum sensing system | Vibrio harveyi JMH597 AI-2 luminescence/OD600 ratio, 9 h; hits give low values; strain lacks LuxN and CqsS sensors; 0 = neutral-control median | activity change, % at 7.5 µM | 300,000 tested, 0.4% active; in the data active = activity change below about -75%, passing the limit was not always enough;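 also: luminescence divided by OD600 gain over 9 h not by final OD600 alone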
PREPL inh = human PREPL enzyme inhibition; recombinant PREPL, fluorescence polarization activity-based probe; inhibition, % at 5.96 µM; 320,000 tested, 0.68% active; AID 2751; in the data active = inhibition above about 43%;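 also: 0% = enzyme with DMSO and 100% = wells lacking enzyme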
ALR inh = blocks human ALR sulfhydryl oxidase activity; P55789; inhibition, % (test concentration not listed); purified ALR, DTT oxidation, H2O2 HRP-luminol luminescence; 290,000 tested, 3.8% active;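 active = mean replicate inhibition above about 79%, with every replicate also reaching it, limit read from the data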
CHT act confirm = confirmation of human choline transporter (CHT) activators; 2,500 tested, 91% active; activation, % at 10 µM; CHT-expressing cells, membrane potential dye fluorescence (FDSS); % of choline EC20–EC90 response window; HEK293 expressing CHT LV-AA mutant; choline added at its EC20; shares compounds with CHT PAM; AID 504833;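 active = primary screen active, with duplicate mean activation above negative control mean plus 3 SD, cut at about 11% in these data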
HEK293 MP dye = counter-screen for CHT activators: effect in parental HEK293 cells; shares compounds with CHT PAM; membrane potential dye fluorescence (FDSS); measured after EC20 choline addition; ratio readout change at 10 µM, hits read low; AID 623908; 2,500 tested, 62% active;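 active = duplicate-averaged ratio beyond 3 SD from buffer wells, up or down, though filed actives are nearly all decreases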
An asterisk follows results filed as active; i = inactive; . = no result shown.

SMILES	CHT PAM	CHT inh	AI-2 QS mod	PREPL inh	ALR inh	CHT act confirm	HEK293 MP dye
O=C(c1ccco1)N1CCN(C(=O)c2cc(-c3ccncc3)nc3ccc(Br)cc23)CC1	i	i	13	-2	.	.	.
O=C(CCc1ccccc1)NCC(c1ccco1)N1CCc2ccccc21 (stereo unspecified)	7.5*	i	4	22	98*	14*	i
CN(C1CCCCC1)S(=O)(=O)c1ccc2c(c1)c(=O)c(C(=O)NCCN1CCCC1)cn2C	i	i	65	-11	-26	40*	-37*
COC(=O)c1cc(=O)nc2sc3cc(OC)ccc3n12	i	i	23	-13	0	.	.
COC(=O)CCN1CCN(S(=O)(=O)c2ccc3c(c2)OCCO3)CC1	.	.	.	3	-2	.	.
Cc1cc[n+](CC(=O)c2ccc(NC(=O)c3ccccc3)cc2)c2ccccc12	i	i	28	7	13	.	.
CCN(CC)CCn1c2c(c(SCC(=O)Nc3nc4ccc(C)cc4s3)nc1=O)CCC2	i	i	11	11	21	.	.
Cc1cc(C[n+]2ccsc2N)c2ncccc2c1	i	i	10	-10	-9	43*	-52*
COCc1cc(C)nc(SCC[N+](C)(C)CC(=O)Nc2ccccc2)c1C#N	i	i	16	11	-1	37*	-28*
COc1ccc(/C=N/NC(=O)CSCc2ccc([N+](=O)[O-])cc2)cc1OC	i	i	14	-11	16	.	.
CC(NC(=O)CN(C)Cc1ccc(Br)cc1)c1ccccc1 (stereo unspecified)	8*	i	14	-21	-5	17*	i
